The values that follow come from PubChem BioAssay (Tox21).

Results filed as inconclusive are left out. Where a call stands in place of a potency, no number is given. Active and inactive are the calls of the source. Calls follow the shape of the dose curve; as a rule, active = well fitted curve in the direction sought with a large enough effect in the signal ratio in the repeat runs (not every such curve was filed as active); inconclusive = weak or mixed curves, or a change in a side signal; inactive = no such curve, though single readings can be large or run the other way; the % refers to the signal ratio.

The assay in a line: qHTS assay to identify small molecule agonists of the NFkB signaling pathway (AID 1159509). The following applies: NFkB-bla ME-180 cells, beta-lactamase FRET ratio, 5 h; series mostly up to 61 µM. An excerpt: National Center for Advancing Translational Sciences [NCATS]
NIH Chemical Genomics Center [NCGC]
U.S. Environmental Protection Agency [EPA]
National Institutes of Environmental Health Sciences [NIEHS]
National Toxicology Program [NTP]
U.S. Food and Drug Administration [FDA]
Transcription factors and their stimulated target gene expression play pivotal roles across many cellular processes including responses to environmental stimuli. Proper regulation of associated pathways is critical to maintain cell health and function. Constitutive activation of transcription factor pathways has been implicated in tumors as it may block cellular functions such as apoptosis and lead to invasion and metastasis. One important transcription factor that stimulates gene expression in response to cytokines, UV radiation, and other stimuli is nuclear factor-kappa B (NFkB). To measure activation of the NFkB pathway, the CellSensor NFkB-bla ME-180 cell line (Life Technologies, Carlsbad, CA) that stably expresses beta-lactamase reporter gene under the regulation of a NF-kB response element was used. This assay allows measurement of the NFkB pathway activity induced by compounds in a ME-180 cell line. This system quantitates NF-kB activity using a FRET-based assay system where beta-lactamase expression disrupts FRET, allowing for fluorescent measurement of activity. This cell line has been used to screen the Tox21 10K compound library and to identify compounds that induce the NFkB pathway activity.
Tox21 Assay Protocol Summary:
NFkB-bla ME-180 cells were dispensed at 2,000 cells/6 uL of assay medium per well into black wall/clear-bottom 1536-well plates using a Multidrop Combi (ThermoFisher Scientific, Waltham, MA) dispenser. After the assay plates were incubated at 37 C and 5% CO2 for an overnight, 23 nL of compounds dissolved in DMSO, positive controls or DMSO only was transferred to the assay plate by a Pintool station (Kalypsys, San Diego, CA). The assay plates were incubated at 37 C and 5% CO2 for 5 hr. One uL of LiveBLAzer B/G FRET substrate (Life Technologies) was added using a Flying Reagent Dispenser (Aurora Discovery, San Diego, CA) and the plates were incubated at room temperature for 1.5 hr. Fluorescence intensity (405 nm excitation, 460 nm and 530 nm emissions) was measured using an Envision plate reader (PerkinElmer, Shelton, CT).
In general terms: qHTS replaces the single test concentration by a dilution series.
`CCC1(CO)COCOC1`: the Potency result is “inactive”. Take `CC(C)COCC(CN(Cc1ccccc1)c1ccccc1)N1CCCC1` (stereo not given): the Potency result was “inactive”. In the case of `O=C1c2ccccc2C(=O)N1CCc1noc(-c2ccc(CN3CCCCCC3)s2)n1`, the Potency result is “inactive”. As to `CCCCCCCCCCCCCCN(CCO)CCO`, the Potency entry is “inactive”. In the case of `OCCN1CCN(CCCN2c3ccccc3Sc3ccc(Cl)cc32)CC1`, the Potency result is “inactive”. For `CCCCN(CCN(CCCC)C(=O)N1CCOCC1)C(=O)N1CCOCC1`, the Potency entry was “inactive”. On to `CN1CCCC(CC2c3ccccc3Sc3ccccc32)C1` (stereo not given), for which the Potency entry was “inactive”. Turning to `C1COC1`, the Potency result was “inactive”.

As for `OC[C@H]1O[C@@H](n2cnc3c(=S)nc[nH]c32)[C@H](O)[C@@H]1O`, the Potency result is “inactive”.

With `O=C1CCCCCCCCCCOCCCCO1`, the Potency result is “inactive”.

Turning to `COc1ccccc1Oc1c(NS(=O)(=O)c2ccc(C(C)(C)C)cc2)nc(-c2ncccn2)nc1OCCO`, the Potency result was “inactive”. In the case of `CN1C(=O)OC(C)(C)C1=O`, the Potency result was “inactive”. For `CCC(C)(C)OC` the value was “inactive”.

As for `CC(=O)c1cc2ccccc2s1`, the Potency result is “inactive”. As to `c1ccc2c(c1)CCc1ccccc1N2`, the Potency entry is “inactive”. Consider `O=c1c(O)c(-c2ccc(O)cc2)oc2cc(O)cc(O)c12`, for which the Potency entry is “inactive”.

For the molecule `CS(=O)(=O)c1ccc(-c2cn3ccccc3n2)cc1`, the Potency entry was “inactive”. Regarding `CO[C@]1(NC(=O)CSC(F)F)C(=O)N2C(C(=O)O)=C(CSc3nnnn3CCO)CO[C@H]21`, the Potency entry was “inactive”. As to `CCOC(=O)c1ccc(OCCN2C[C@H](O)[C@@H](O)[C@H](O)[C@H]2CO)cc1`, the Potency result is “inactive”. To `CCCCCCCCOc1ccc(C(=O)O)cc1` belongs “inactive”. `O=C(/C=C/c1ccc(O)c(O)c1)O[C@@H]1C[C@@](OC(=O)/C=C/c2ccc(O)c(O)c2)(C(=O)O)C[C@@H](O)[C@@H]1O`: the Potency result was “inactive”. With `C=C(C)C(=O)OCCOCCOC(=O)C(=C)C`, the Potency result was “inactive”. As for `NCCNCCO`, the Potency entry is “inactive”. For the molecule `CN1C(C(=O)Nc2ccccn2)=C(O)c2sccc2S1(=O)=O`, the Potency result is “inactive”. To `O=C(Nc1cccc2c(=O)cc(-c3nn[nH]n3)oc12)c1ccc(OCCCCc2ccccc2)cc1` belongs “inactive”. For the molecule `CCOC(C)=O`, the Potency result is “inactive”. In the case of `Cc1cc(C)c(N)cc1C`, the Potency result is “inactive”.

For the molecule `CC1(C)S[C@@H]2[C@H](NC(=O)C(c3ccccc3)S(=O)(=O)O)C(=O)N2[C@H]1C(=O)O` (stereo not given in full), the Potency result was “inactive”.

With `C[C@@H]1CN(CCCn2c3ccccc3c3ccccc32)C[C@H](C)N1`, the Potency result was “inactive”. For the molecule `CN1C(=O)N(c2ccccc2Br)Cc2cnc(Nc3ccc4c(c3)OCC(CO)O4)nc21` (stereo not given), the Potency result is “inactive”. As to `CCOc1cccc(-n2cc(C(=O)N3CCN(c4cc(C(=O)O)c5ccccc5c4)CC3)nc2-c2ccc(C)cc2)c1`, the Potency entry was “inactive”.

Turning to `CCCCN1CCCC1C(=O)Nc1c(C)cc(C)cc1C` (stereo not given), the Potency entry was “inactive”. `COc1cc(C(=O)NCCCCCC(=O)O)cc(OC)c1OC`: the Potency result is “inactive”. `CCC(C)COC(=O)CC(C)C` (stereo not given): the Potency entry is “inactive”. For `COC(=O)CS` the value was “inactive”; for `Cc1cc(=O)c2c(O)c3c(O)cc(=O)c4c3c3c(cc(O)c1c23)C(C)(C)C=4O`, “inactive”.

Turning to `CCCCCCC(C)(C)C(=O)O`, the Potency entry was “inactive”. To `CN(C)CCC=C1c2ccccc2C=Cc2ccccc21` belongs “inactive”.

For `O=c1[nH]ncc2ccccc12`, the Potency entry is “inactive”.

On to `CC(CO)CO`, for which the Potency result was “inactive”.
